Experimental findings from PubChem BioAssay (Tox21) are described below.

Inconclusive results are not listed. Entries that show only a call come without a potency. Active and inactive are the calls of the source. Calls follow the shape of the dose curve; as a rule, active = well fitted cell-killing curve with a large enough effect in the repeat runs; inconclusive = weak or mixed curves, or effect the other way; inactive = no such curve, though single readings can be large or run the other way.

This assay can be described thus: qHTS assay to identify small molecule antagonists of the peroxisome proliferator-activated receptor gamma (PPARg) signaling pathway - cell viability counter screen (AID 743194). Also: nearly all actives have a fitted effect of over 55% in size. The following applies: PPARg-bla HEK293H viability, CellTiter-Glo luminescence, 17 h, co-treated with 50 nM rosiglitazone; series mostly up to 62.6 µM. From the text: U.S. Tox21 Program National Center for Advancing Translational Sciences [NCATS] NIH Chemical Genomics Center [NCGC] U.S. Environmental Protection Agency [EPA] National Institutes of Environmental Health Sciences [NIEHS] National Toxicology Program [NTP] U.S. Food and Drug Administration [FDA] Tox21 Assay Overview: The peroxisome proliferator-activated receptors (PPARs) are lipid-activated transcription factors of the nuclear receptor superfamily with three distinct subtypes namely PPAR alpha, PPAR delta (also called PPAR beta) and PPAR gamma (PPARg). All these subtypes heterodimerize with Retinoid X receptor (RXR) and these heterodimers regulate transcription of various genes. PPAR-gamma receptor (glitazone receptor) is involved in the regulation of glucose and lipid metabolism. To identify the compounds that activate PPAR-gamma signaling, GeneBLAzer PPAR gamma UAS-bla HEK293H cell line (Invitrogen, Carlsbad, CA, USA) containing a beta-lactamase reporter gene under the control of an Upstream Activator Sequence (UAS) was used to screen the Tox21 compound library. The cytotoxicity of the Tox21 compound library against the PPARg-bla cell line was tested in parallel by measuring the cell viability using CellTiter-Glo assay in the same wells.
Tox21 Assay Protocol Summary: PPARg-bla cells were dispensed at 3000 cells/5uL/well in 1536-well black wall/clear bottom plates using a Multidrop Combi (Thermo Fisher Scientific, Waltham, MA) dispenser. After the assay plates were incubated at 37 C and 5% CO2 for 5 h, 23 nL of compounds dissolved in DMSO, positive controls or DMSO only was transferred to the assay plate by a Pintool station (Kalypsys, San Diego, CA), followed by addition of 1ul Rosiglitazone (50 nM, final concentration in the wells). The assay plates were incubated at 37 C for 17 h, and then 1 uL of LiveBLAzerTM B/G FRET substrate was added using a Bioraptr Flying Reagent Dispenser (FRD) workstation (Beckman Coulter, Indianapolis, IN, USA). The assay plates were incubated at room temperature for 1 h and fluorescence intensity was measured by an Envision plate reader (PerkinElmer, Shelton, CT). For cell viability readout that measures cytotoxicity, 4 ul/well of CellTiter-Glo reagent was added into the assay plates using a Flying Reagent Dispenser. After 30 min incubation at room temperature, the luminescence intensity in the plates was measured using a ViewLux plate reader (PerkinElmer).
For orientation: Quantitative high-throughput screening tests each substance at several concentrations.
`CCCCOC(=O)C(C)Oc1ccc(Oc2ccc(C(F)(F)F)cn2)cc1` (stereo not given): the Potency entry was “inactive”. Then `Nc1ccc(-c2ccc(F)cc2)cc1`, with “inactive”; and `CCCCCCCCCCCC(=O)OCC`, with “inactive”.

For `O=C(O)c1ccc2cc(O)ccc2c1`, the Potency result is “inactive”. Turning to `Cc1cccc(C)c1NC(=O)CN1CCCC1`, the Potency result is “inactive”. As for `CCCCCCCCCCCCSCCOCCO`, the Potency result is “inactive”.

For the molecule `Nc1cccc2c(=O)[nH][nH]c(=O)c12`, the Potency result is “inactive”. Then `O=C(O)COCC(=O)O`, with “inactive”. Take `C/C(=C\C(C)CC(C)CC(C)C)C1CC(=O)OC1=O` (stereo not given): the Potency result was “inactive”. With `CC1=C(C)C(=O)C(CCCCC#CCCCC#CCO)=C(C)C1=O`, the Potency result is “inactive”. In the case of `CCc1cnc(C(=O)O)c(C(=O)O)c1`, the Potency result was “inactive”. With `C/C=C1\[C@H]2C=C(C)C[C@]1(N)c1ccc(=O)[nH]c1C2`, the Potency result was “inactive”. As to `NCCOCCOCCN`, the Potency entry was “inactive”. For the molecule `O=C(O)c1ccccc1[N+](=O)[O-]`, the Potency result is “inactive”.

`O=C(O)c1ccc(O)c(O)c1`: the Potency entry was “inactive”.

For the molecule `Cc1ccc2ccccc2c1[N+](=O)[O-]`, the Potency entry is “inactive”.

On to `CCc1ccc2c(c1)C(=O)c1ccccc1C2=O`, for which the Potency result was “inactive”. Consider `CCCC1CCOC(C)S1` (stereo not given), for which the Potency result is “inactive”. Turning to `CCc1c(C)[nH]c2c1C(=O)C(CN1CCOCC1)CC2` (stereo not given), the Potency entry was “inactive”. Take `[O-][n+]1ccc(Cl)cc1`: the Potency result is “inactive”. For the molecule `O=C(O)c1cc(C(=O)O)cc([N+](=O)[O-])c1`, the Potency entry is “inactive”. `CC(C)NC(=O)c1ccccc1N`: the Potency result is “inactive”. `COc1cccc([C@H](O)C2CCN(CCc3ccc(F)cc3)CC2)c1OC`: the Potency entry was “inactive”. `O=C(O)c1ccc2c(c1)nc(C(=O)NC1CCN(C3CC3)CC1)n2Cc1cc(-c2ccc(Cl)s2)on1`: the Potency result is “inactive”. For `CNc1ccccc1`, the Potency entry is “inactive”. `O=P(c1ccccc1)(c1ccccc1)c1ccccc1`: the Potency entry is “inactive”. `O=C(O)c1cc(C(=O)O)c(C(=O)O)cc1C(=O)O`: the Potency result is “inactive”. For the molecule `C[C@@H](O)[C@H]1C(=O)N2C(C(=O)O)=C(S[C@@H]3CN[C@H](CNS(N)(=O)=O)C3)[C@H](C)[C@H]12`, the Potency entry is “inactive”.

For the molecule `COC(=O)c1cc(Cl)ccc1[N+](=O)[O-]`, the Potency result was “inactive”.

Turning to `C(/C=C/C=C/Nc1ccccc1)=Nc1ccccc1`, the Potency entry was “inactive”. Under `CCOc1ccc2c(c1)C(C)CC(C)(C)N2` (stereo not given) stands “inactive”. Turning to `CC(C)(C)c1ccc(CCC=O)cc1`, the Potency result was “inactive”. Turning to `C=CC(=O)NC(C)(C)C`, the Potency result is “inactive”. As for `Nc1ccccc1Nc1ccccc1`, the Potency result was “inactive”.

Regarding `O=C(Cl)c1ccc(F)c(Cl)c1`, the Potency entry was “inactive”. Under `COC(=O)C(C)(C)C` stands “inactive”. Consider `Nc1ccc(F)cc1F`, for which the Potency entry was “inactive”. Regarding `C=C[Si](OCC)(OCC)OCC`, the Potency entry was “inactive”. Turning to `CC[C@H](NC(C)C)[C@H](O)c1ccc(O)c2[nH]c(=O)ccc12`, the Potency entry is “inactive”. As to `OCCCO`, the Potency result was “inactive”.
